Calls of active or inactive are those of the source. Unless noted, how the calls were made is not given here.
Experiments:
[1] = resazurin metabolic signal in HepG2 cells – cell-based, resazurin fluorescence, 24 h, PK04 Diversity Set, profiling panel (AID 1172); settings: HepG2 viability, higher = more signal
[2] = budding yeast growth changes without added modifier – OD600, strain BY4716, 24 h, basal condition, primary screen (AID 1173); settings: S. cerevisiae BY4716 growth, OD600, 24 h; higher = more signal, called active from +8 up or from −8 down
[3] = viability profiling in MM1S myeloma cells – cell-based, resazurin fluorescence, basal, 24 h, PK04 Diversity Set, profiling panel (AID 1174); settings: higher = more signal, called active from +8 up or from −8 down;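 further: MM1S multiple myeloma cell line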
[4] = target: Dihydroorotate dehydrogenase (quinone), mitochondrial (Plasmodium falciparum (isolate 3D7)) (UniProt Q08210); test: inhibition of P. falciparum DHODH – biochemical, C-terminal His tag, absorbance 600 nm, primary screen (AID 1175); settings: PfDHODH enzyme, DCIP absorbance 600 nm; higher = more signal, called active from +8 up or from −8 down;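 further: recombinant parasite enzyme with a five histidine tag at its C terminus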
[5] = inhibition of PAO1 biofilm formation – strain PAO1, LB-PBS medium, absorbance 600 nm, primary screen (AID 1176); settings: P. aeruginosa PAO1 growth/biofilm, A600, 12 h; higher = more signal
[6] = growth modulation of vineyard yeast isolate – strain RM11-1a, OD600, basal, 24 h, primary screen (AID 1177);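 further: cultures grown under basal conditions with no added stressor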; settings: S. cerevisiae RM11-1a growth, OD600, 24 h; higher = more signal, called active from +8 up or from −8 down
[7] = growth of efflux-deficient E. coli DRC39 – strain DRC39, OD650, 24 h, E. coli filamentation inducers, primary screen (AID 1178);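 further: growth measured as culture turbidity by optical density at 650 nm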; settings: E. coli DRC39 acrAB, higher = more signal, called active from +8 up or from −8 down
[8] = growth of efflux-deficient E. coli DRC39 – strain DRC39, OD650, 48 h, E. coli filamentation inducers, primary screen (AID 1179);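 further: screen aims at cell division blockers that make cells filament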; settings: E. coli DRC39 delta-acrAB growth, higher = more signal, called active from +8 up or from −8 down
[9] = viability profiling in RPMI8226 myeloma cells – cell-based, resazurin fluorescence, basal, 24 h, PK04 Diversity Set, profiling panel (AID 1180); settings: higher = more signal;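 further: RPMI8826 multiple myeloma cell line at 5000 cells per well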
[10] = target: E3 ubiquitin-protein ligase XIAP (Homo sapiens) (UniProt P98170); test: small molecules binding XIAP protein – biophysical, small-molecule microarray, fluorescence 635 nm, primary screen (AID 1181); settings: higher = more signal;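 further: score merges 667 nm emission and signal to noise over triplicate slides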
[11] = tested on: XIP peptide (Xip251-270) binding; test: XIP fragment 251-270 binding compounds – biochemical, small-molecule microarray, fluorescence 635/667 nm, 0.1 µg/mL protein, primary screen (AID 1182); settings: fluorescent protein binding, 635 nm, higher = more signal, called active from +8 up or from −8 down
XIP peptide (Xip251-270) = test: compounds binding XIP fragment 251-270 – biochemical, small-molecule microarray, fluorescence 635/667 nm, 0.5 µg/mL protein, primary screen (AID 1183); settings: fluorescence 635 nm, higher = more signal
[12] = blood-stage malaria parasite viability loss – strain 3D7, DAPI fluorescence, 100 nL, primary screen (AID 1184);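 further: parasites grown inside human red blood cells in medium with human serum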; settings: P. falciparum 3D7 growth, 3 d, higher = more signal
[13] = target: Homeobox protein Hox-A13 (Mus musculus) (UniProt Q62424); test: disruptors of Hoxa13 oligonucleotide interaction – biochemical, fluorescence polarization, labeled oligonucleotide, primary screen (AID 1185); settings: Hoxa13:DNA binding, 15 min, higher = more signal, called active from +8 up or from −8 down
[14] = blockers of DNA damage checkpoint Chk1 activation – imaging, HeLa, hydroxyurea, phospho-Chk1 antibody, percent positive cells, primary screen (AID 1186); settings: hydroxyurea-induced phospho-Chk1 immunofluorescence imaging, higher = more signal
[15] = blockers of DNA damage checkpoint Chk1 activation – imaging, HeLa, hydroxyurea, phospho-Chk1 nuclear intensity, primary screen (AID 1187); settings: hydroxyurea-induced phospho-Chk1 immunofluorescence imaging, higher = more signal

Sequence of E3 ubiquitin-protein ligase XIAP (Homo sapiens) (P98170 whole entry, looked up, the tested form may be a part): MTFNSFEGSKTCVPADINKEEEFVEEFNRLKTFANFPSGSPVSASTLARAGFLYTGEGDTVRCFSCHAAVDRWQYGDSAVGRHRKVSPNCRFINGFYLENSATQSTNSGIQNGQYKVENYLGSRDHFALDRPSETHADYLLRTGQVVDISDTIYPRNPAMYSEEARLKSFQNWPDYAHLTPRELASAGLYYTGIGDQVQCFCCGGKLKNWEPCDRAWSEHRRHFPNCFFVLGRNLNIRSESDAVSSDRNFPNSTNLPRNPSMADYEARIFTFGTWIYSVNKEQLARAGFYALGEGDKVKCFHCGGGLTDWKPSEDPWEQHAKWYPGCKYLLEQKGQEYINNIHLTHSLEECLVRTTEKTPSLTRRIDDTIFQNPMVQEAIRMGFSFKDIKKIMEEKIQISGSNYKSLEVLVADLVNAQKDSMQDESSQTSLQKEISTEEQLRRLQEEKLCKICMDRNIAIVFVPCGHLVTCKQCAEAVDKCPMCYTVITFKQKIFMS
Sequence of Dihydroorotate dehydrogenase (quinone), mitochondrial (Plasmodium falciparum (isolate 3D7)) (Q08210 whole entry, looked up): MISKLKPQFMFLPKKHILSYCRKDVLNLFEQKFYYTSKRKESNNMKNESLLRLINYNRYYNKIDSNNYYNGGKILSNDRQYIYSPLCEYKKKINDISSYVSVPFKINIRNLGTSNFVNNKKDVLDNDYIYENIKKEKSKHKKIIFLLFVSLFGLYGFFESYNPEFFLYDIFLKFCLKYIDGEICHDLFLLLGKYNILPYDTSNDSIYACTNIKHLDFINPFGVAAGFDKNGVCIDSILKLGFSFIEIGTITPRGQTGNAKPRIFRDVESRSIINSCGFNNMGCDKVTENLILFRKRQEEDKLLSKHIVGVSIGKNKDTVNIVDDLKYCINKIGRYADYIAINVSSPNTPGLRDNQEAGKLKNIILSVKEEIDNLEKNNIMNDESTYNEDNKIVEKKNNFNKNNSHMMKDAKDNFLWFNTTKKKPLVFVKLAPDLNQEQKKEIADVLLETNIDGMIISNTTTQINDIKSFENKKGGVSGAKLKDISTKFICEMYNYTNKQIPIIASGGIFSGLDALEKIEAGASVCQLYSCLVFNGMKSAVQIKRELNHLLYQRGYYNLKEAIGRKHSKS
Sequence of Homeobox protein Hox-A13 (Mus musculus) (Q62424 whole entry, looked up): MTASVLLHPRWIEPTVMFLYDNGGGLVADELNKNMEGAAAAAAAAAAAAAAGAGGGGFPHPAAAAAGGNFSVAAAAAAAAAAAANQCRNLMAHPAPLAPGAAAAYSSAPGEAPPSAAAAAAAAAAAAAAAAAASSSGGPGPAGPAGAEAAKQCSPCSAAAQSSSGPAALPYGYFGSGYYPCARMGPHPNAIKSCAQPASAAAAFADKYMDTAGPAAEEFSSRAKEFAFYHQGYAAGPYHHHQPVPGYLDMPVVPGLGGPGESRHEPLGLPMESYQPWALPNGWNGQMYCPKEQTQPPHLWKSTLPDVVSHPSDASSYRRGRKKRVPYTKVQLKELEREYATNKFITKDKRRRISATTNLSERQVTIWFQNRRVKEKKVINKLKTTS

Structure (SMILES)	z-score [1]	z-score [2]	z-score [3]	composite z-score [4]	z-score [5]	z-score [6]	z-score [7]	z-score [8]	z-score [9]	composite z-score [10]	composite z-score [11]	composite z-score (XIP peptide (Xip251-270))	z-score [12]	z-score [13]	z-score [14]	z-score [15]
C=C(COC)/C(=C/C[C@@H](OC(=O)c1ccncc1)c1cccc(OCCO)c1)c1cnc2ccccc2c1	-0.464	-17.3 (active)	-0.835 (inactive)	-6.7 (inactive)	1.17 (inactive)	-5.29 (inactive)	-0.451 (inactive)	-0.318 (inactive)	-0.526	0.594	0.482 (inactive)	0.763	-2.79	-5.6 (inactive)	0.594 (inactive)	0.376 (inactive)
CN(C)CCCNC(=O)[C@@]1(c2ccc([N+](=O)[O-])cc2)CC(=O)N(CC23CC4CC(CC(C4)C2)C3)[C@@H]1c1ccc(CO)cc1	-6.19	-16.2 (active)	-8.92 (active)	0.687 (inactive)	0.472 (inactive)	-8.93 (active)	0.325 (inactive)	-2.4 (inactive)	-6.48	0.0896	1.13 (inactive)	0.843	-2.4	7.52 (inactive)	-0.451 (inactive)	-0.75 (inactive)
CC(C)(C)OC(=O)CC[C@@]1(C(=O)O)N=C(c2ccc(OCCCO)cc2)O[C@@H]1c1ccccc1	0.0648	0.313 (inactive)	0.0375 (inactive)	0.904 (inactive)	-0.043 (inactive)	1.4 (inactive)	0.0847 (inactive)	-0.202 (inactive)	0.56	-0.0918	0.0877 (inactive)	0.84	0.274	-2.94 (inactive)	-0.0016 (inactive)	0.18 (inactive)
CCOC(=O)C1=CC[C@@H](c2ccccc2C(F)(F)F)N(S(=O)(=O)c2ccc(C)cc2)C1	-0.217	-3.44 (inactive)	-0.578 (inactive)	-2.99 (inactive)	-0.184 (inactive)	-1.07 (inactive)	-0.346 (inactive)	0.984 (inactive)	-0.338	-0.12	0.561 (inactive)	0.667	-0.386	-2.64 (inactive)	-0.155 (inactive)	-0.341 (inactive)
C[N+](C)(C)CCCC[C@@H]1NC(=O)[C@@H]2C[C@H](C(=O)O)[C@H](c3ccc(O)cc3)N2C1=O	-1.16	0.824 (inactive)	0.18 (inactive)	-11.6 (active)	0.103 (inactive)	0.0252 (inactive)	0.233 (inactive)	0.596 (inactive)	-0.339	-0.199	2.65 (inactive)	0.124	-0.195	-1.93 (inactive)	0.115 (inactive)	0.274 (inactive)
CCOC(=O)C1=CC[C@@H](c2ccccc2)N(S(=O)(=O)c2ccc(C)cc2)C1	-0.842	1.39 (inactive)	-1.31 (inactive)	0.806 (inactive)	0.465 (inactive)	1.82 (inactive)	-0.866 (inactive)	-0.869 (inactive)	-2.53	0.0975	-0.4 (inactive)	-0.654	-0.557	-2.76 (inactive)	0.107 (inactive)	-0.749 (inactive)
O=C(CCCCCCC(=O)Nc1ccccc1)N/N=C/c1ccccc1	0.327	0.141 (inactive)	0.532 (inactive)	-0.543 (inactive)	0.437 (inactive)	0.678 (inactive)	0.83 (inactive)	0.159 (inactive)	0.718	0.248	-0.531 (inactive)	-0.57	1.01	0.458 (inactive)	-0.156 (inactive)	-0.425 (inactive)
CCCN1C(=O)[C@]2(Cc3ccccc3)N=C(c3ccc(OCCCO)cc3)O[C@@H]2c2ccccc21	0.734	-1.94 (inactive)	-0.753 (inactive)	-0.42 (inactive)	-0.0963 (inactive)	0.931 (inactive)	0.94 (inactive)	0.718 (inactive)	-1.13	0.108	-0.116 (inactive)	0.594	-2.26	-4.81 (inactive)	-0.143 (inactive)	0.231 (inactive)
COc1ccc([Si](C)(C)[C@H]2[C@H](CCn3cc([C@H](O)c4ccccc4)nn3)O[C@@]3(C(=O)N(Cc4cccc(N5C(=O)c6cccc7cccc5c67)c4)c4ccccc43)[C@@H]2C)cc1	-0.717	0.807 (inactive)	-1.98 (inactive)	0.0064 (inactive)	1.42 (inactive)	0.378 (inactive)	-0.0889 (inactive)	-0.216 (inactive)	-1.47	-0.0516	0.75 (inactive)	0.141	-0.989	-2.01 (inactive)	0.169 (inactive)	-0.656 (inactive)
CN1C(=O)C2C=CC(C(O)c3c(F)cccc3Cl)N(Nc3ccccc3)C2C1=O (centres undefined)	-0.203	-1.03 (inactive)	-0.682 (inactive)	0.061 (inactive)	0.627 (inactive)	-0.284 (inactive)	-1.11 (inactive)	-0.618 (inactive)	-0.679	0.0651	-0.108 (inactive)	0.324	1.04	-3.42 (inactive)	0.563 (inactive)	0.463 (inactive)
COCCOC(=O)N1C(=O)[C@@]2(c3cc(C#CC4=CCCCC4)ccc31)[C@H](c1ccccc1OCCO)N1[C@H](c3ccccc3)[C@H](c3ccccc3)OC(=O)[C@H]1[C@@H]2C(=O)N1CCc2cc(OC)c(OC)cc2C1	-0.605	1.46 (inactive)	-0.347 (inactive)	-0.349 (inactive)	1.92 (inactive)	2.25 (inactive)	-0.398 (inactive)	0.425 (inactive)	-0.486	-0.11	3.26 (inactive)	0.717	-1.68	2.38 (inactive)	0.0575 (inactive)	0.139 (inactive)
CCOC(=O)C[C@H]1[C@H](OC(=O)c2ccc(-c3ccccc3)cc2)[C@@H](NC(=O)c2ccc3ccccc3n2)c2cc(OCCCO)ccc2N1C(=O)c1ccccc1	-0.576	1.11 (inactive)	-0.421 (inactive)	0.421 (inactive)	-0.37 (inactive)	0.97 (inactive)	0.353 (inactive)	0.287 (inactive)	-0.193	-0.286	-0.0549 (inactive)	0.266	-1.1	-2.05 (inactive)	0.188 (inactive)	0.16 (inactive)
COc1ccc(C(O)C2C=CC3C(=O)N(c4ccccc4)C(=O)C3N2Nc2ccccc2)cc1OCc1ccccc1 (centres undefined)	-1.04	-2.82 (inactive)	-1.24 (inactive)	0.416 (inactive)	1.67 (inactive)	0.0482 (inactive)	-0.628 (inactive)	-0.131 (inactive)	-1.2	0.0714	0.0123 (inactive)	0.713	-0.0742	-1.8 (inactive)	0.302 (inactive)	-0.156 (inactive)
CN1C(=O)C2C=CC(C(O)Cc3ccccc3)N(N(c3ccccc3)c3ccccc3)C2C1=O (centres undefined)	-0.567	-0.519 (inactive)	-1.62 (inactive)	-0.443 (inactive)	0.543 (inactive)	0.303 (inactive)	-0.804 (inactive)	-0.233 (inactive)	-0.855	0.0918	-0.072 (inactive)	0.645	-0.077	-2.48 (inactive)	0.077 (inactive)	-0.0628 (inactive)
[N-]=[N+]=Nc1ccccc1[C@H]1OC(c2ccc(OCCCO)cc2)=N[C@@]1(CCS(=O)(=O)c1ccccc1)C(=O)N1CCCCC1	0.186	-0.0728 (inactive)	-1.63 (inactive)	-0.792 (inactive)	0.715 (inactive)	0.836 (inactive)	0.21 (inactive)	-0.714 (inactive)	-1.64	-0.0884	0.154 (inactive)	0.755	-2.19	-1.18 (inactive)	-0.483 (inactive)	-0.458 (inactive)
CCCCN1CC=CC23O[C@@H]4/C=C\CCC(C)OC(=O)C4[C@H]2C(=O)N(CCCCCCO)[C@@H]3C1=O (some centres undefined)	0.634	0.14 (inactive)	0.234 (inactive)	-0.524 (inactive)	0.109 (inactive)	0.432 (inactive)	0.666 (inactive)	0.544 (inactive)	0.981	0.0081	0.879 (inactive)	0.0096	0.11	-4.7 (inactive)	-0.494 (inactive)	0.339 (inactive)
C[C@]1(C(=O)NC2CC2)c2ccccc2C(=O)N(Cc2ccc(OC(F)(F)F)cc2)[C@H]1c1ccc(CO)cc1	-0.268	-0.708 (inactive)	0.191 (inactive)	0.0758 (inactive)	-0.109 (inactive)	-0.474 (inactive)	0.0997 (inactive)	0.054 (inactive)	-0.254	-0.225	0.282 (inactive)	-0.923	0.516	-3.59 (inactive)	-0.0307 (inactive)	-0.521 (inactive)
CN1C(=O)C2C(C1=O)C1C=C(c3ccc(CO)cc3)C2C(c2cccs2)N1Cc1cccc(OC(F)(F)F)c1 (centres undefined)	-0.153	-2.49 (inactive)	-2.06 (inactive)	-1.6 (inactive)	-0.387 (inactive)	0.476 (inactive)	-0.383 (inactive)	-0.319 (inactive)	-1.08	0.214	0.94 (inactive)	0.591	-3.19	-8.09 (active)	-0.384 (inactive)	-0.0226 (inactive)
C=CCNC(=O)[C@@H]1[C@H]2C(=O)O[C@H](c3ccccc3)[C@H](c3ccccc3)N2[C@H](c2ccccc2OCCO)[C@@]12C(=O)N(C(=O)OCCOC)c1ccc(C#CC3=CCCCC3)cc12	0.402	0.466 (inactive)	-1 (inactive)	-0.458 (inactive)	2.19 (inactive)	1.08 (inactive)	0.368 (inactive)	0.628 (inactive)	-1.31	0.0683	0.0103 (inactive)	0.769	-2.08	1.31 (inactive)	-0.136 (inactive)	-0.103 (inactive)
